Source: PubChem BioAssay AID504465 (National Center for Advancing Translational Sciences (NCATS), 2011)
Screen size: about 2,100 compounds; about 210 (10%) were called active. Another 53% or so got no clear call; they are omitted. Calls come from the whole dose curve; as a rule, active = well fitted inhibition curve with a large enough effect; inconclusive = small, poorly fitted or top-dose-only effect, or effect the other way; inactive = no such curve, though single readings can be large or run the other way. The list shows a part of the results. Where a call stands in place of a potency, no number is given.

test: IN Cell qHTS Assay for Inhibitors of the mTORC1 Signaling Pathway in MEF (Tsc2-/-, p53-/-) Cells: Sytravon; settings: phospho-rpS6 immunofluorescence, 24 h; series mostly up to 38.3 µM; note: nearly all actives have a fitted effect of over 60% in size
Summary of the method: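 Immunofluorescence of rpS6 phosphorylation (Ser235/236) in mouse embryonic fibroblasts lacking Tsc2 and p53, after 24 h compound exposure; Hoechst-normalized signal imaged, each well scored as % active cells relative to rapamycin (7.5 nM) and DMSO controls.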
Potency is the fitted concentration of half-maximal effect.

SMILES | Potency
CC(C)c1ccc(NC(=O)c2cc(S(=O)(=O)NCCC3=CCCCC3)ccc2F)cc1 | inactive
Fc1ccc(Nc2nc(Nc3ccc(F)cc3)nc(N3CCOCC3)n2)cc1 | 0.521 µM (active)
Cc1cncn1CCc1nc2c3ccccc3nc(SCC(=O)Nc3ccccc3F)n2n1 | inactive
COc1cc(-c2nc(-c3ccccc3)c(-c3ccc(Br)cc3)[nH]2)cc(OC)c1O | inactive
Cc1ccccc1CS(=O)(=O)c1ncc(Cl)c(C(=O)Nc2nnc(C(C)C)s2)n1 | 13.1 µM (active)
NS(=O)(=O)c1ccc(CCNC(=O)C2COc3ccccc3C2)cc1 (stereo unspecified) | inactive
O=S(=O)(c1ccc(-c2csc(=Nc3ccc(OC(F)(F)Cl)cc3)n2CCCO)cc1)N1CCCC1 | 1.85 µM (active)
C=CCc1ccc(OCc2ccc(C(=O)Nc3ccc(NC(C)=O)cc3)o2)c(OC)c1 | inactive
COc1ccc(Oc2nc3c(C)cccn3c(=O)c2/C=C(\C#N)c2nc3ccccc3[nH]2)cc1 | inactive
COc1ccc(OC)c(NC(=O)c2c(NCc3ccc(C)o3)sc3c2CCC(C)C3)c1 (stereo unspecified) | inactive
COc1cccc(NC(=O)Nc2ccc3nc(N4CCN(C)CC4)cc(C)c3c2)c1 | inactive
CCOC(=O)c1cc(-c2ccc(C)cc2)n(CC(=O)Nc2ccccc2F)c1C | 14.7 µM (active)
CCCN1C(=O)C(Cc2nc3ccccc3c(=O)n2CC)c2ccccc21 (stereo unspecified) | inactive
O=S(=O)(NCC(c1ccco1)S(=O)(=O)c1cccs1)c1ccc(Cl)cc1 (stereo unspecified) | inactive
Fc1ccc(C2=NC(c3cccc(C(F)(F)F)c3)=Nc3ccccc3N2)cc1 | inactive
Cc1cccc(NC(=O)c2oc3ccc(S(=O)(=O)N4CCC5(CC4)OCCO5)cc3c2C)c1C | inactive
CCOc1cccc(NC(=O)C2CC(=O)N(CC)C(=Nc3ccc(F)cc3)S2)c1 (stereo unspecified) | inactive
COCc1oc2ccc(NS(=O)(=O)c3ccc(C)cc3)cc2c1C(=O)OC | inactive
O=C1CSC2(C(=O)N(Cc3cccc(C(F)(F)F)c3)c3ccccc32)N1c1ccc(F)c(F)c1 (stereo unspecified) | inactive
Cc1ccc(CN(Cc2ccco2)C(=O)COc2c(C)cc(C)cc2C)cc1 | inactive
O=C(Nc1cc(Cl)ccc1Cl)c1cc(S(=O)(=O)NCCc2ccccc2)ccc1F | inactive
CCOC(=O)c1ccccc1Nc1cc(C)nc2nc(-c3ccco3)nn12 | inactive
CCSc1nc2ccccc2c(OCc2cc(C(=O)OC)ccc2OC)c1C(=O)OC | inactive

SMILES | Potency
CCSc1ccccc1C(=O)Nc1ccc(-c2nc3ccccc3s2)c(O)c1 | 4.65 µM (active)
Cc1cccc(CN2C(=O)c3ccccc3Sc3ccc(C(=O)NC4CCCCC4)cc32)c1 | inactive
CCCC1=Nc2cc(C(=O)NCCc3ccccc3)ccc2Sc2ccc(C)cc21 | inactive
CCCCN1C(=O)c2[nH]nc(-c3ccccc3O)c2C1c1cccc(OCc2ccccc2)c1 (stereo unspecified) | 20.7 µM (active)
Cc1ccc(NC(=O)CCS(=O)(=O)c2ccc3nc(C)sc3c2)cc1 | inactive
CCC1CCc2nc3sc(C(=O)Nc4ccc(C)cc4)c(N)c3cc2C1 (stereo unspecified) | 5.21 µM (active)
O=C(c1cc(-c2cccc(Cl)c2)on1)N1CCN(c2ccccc2)CC1 | inactive
CC1CCN(S(=O)(=O)c2ccc3nc(Nc4cccc(F)c4)ccc3c2)CC1 | inactive
CCOC(=O)c1c(C)[nH]c(CCC(=O)NCCCN2CCN(c3cc(Cl)ccc3C)CC2)c1C | 14.7 µM (active)
CCC(C)NC(=O)c1sc2nc(C)c(C(=O)Nc3ccc(C)cc3C)c(-c3ccc(Cl)cc3)c2c1N (stereo unspecified) | inactive
COc1ccc(NS(=O)(=O)c2ccc3c(c2)CCCN3C(=O)C2CCC2)cc1OC | inactive
CCOC(=O)Cn1c(=O)c2c(nc(N3CCOCC3)n2Cc2ccccc2)n(C)c1=O | 8.26 µM (active)
Cc1ccc(NC(=O)c2cc(S(=O)(=O)N3CCCCCC3)ccc2F)cc1F | inactive
COc1ccc(C2C(=O)N(C3CCCCCC3)CC(=O)N2CCc2ccccc2)cc1 (stereo unspecified) | inactive
CCOC(=O)c1cnc2c(Cl)cc(Cl)cc2c1Nc1cc(C(=O)O)ccc1C | inactive
COc1ccccc1N1CCN(C(=O)c2ccc3c(c2)CCN3S(=O)(=O)c2ccccc2)CC1 | inactive
CCC1=Nc2cc(C(=O)NC3CCCC3)ccc2Sc2ccc(Cl)cc21 | inactive
COC(=O)c1c(C)oc2ccc(N(C(=O)c3ccncc3)S(=O)(=O)c3cc(C)ccc3C)cc12 | inactive
CCN(CC)CCNC(=O)c1ccc(-n2c(-c3ccccc3)cc3c2CCCC3)cc1 | inactive
CS(=O)(=O)N(CC(=O)NCCc1ccccc1)c1cc(C(F)(F)F)ccc1Cl | 8.26 µM (active)
O=C(Cn1cc(S(=O)(=O)Cc2cccc(Cl)c2)c2ccccc21)Nc1ccccc1C(F)(F)F | inactive
CCS(=O)(=O)c1ncc(Cl)c(C(=O)NCc2ccc(OC)cc2)n1 | 3.29 µM (active)
C#CCOc1c(Br)cc(C2C(C(=O)OC)=C(C)NC3=C2C(=O)c2ccccc23)cc1OCC (stereo unspecified) | inactive

SMILES | Potency
O=C1Nc2ccccc2Oc2cc(Oc3ccccc3)ccc21 | inactive
Cc1ccccc1CNCCCSc1nnnn1-c1ccccc1 | inactive
O=C(NCc1ccccc1Cl)c1nnc(Cc2cccc(F)c2)o1 | inactive
COc1ccc(NC(=O)CSCc2cnn(-c3ccccc3)c2-n2cccc2)cc1 | inactive
CCc1ccc(C(=O)CC2(O)C(=O)N(Cc3ccc(C)cc3)c3ccccc32)cc1 (stereo unspecified) | inactive
Cc1ccc(N=C2NC(=O)CC(C(=O)Nc3cc(C(F)(F)F)ccc3Cl)S2)cc1 (stereo unspecified) | inactive
COc1ccc(NC(=O)c2c(C)oc3ccc(O)c(CN4CCCC(C)C4)c23)cc1 (stereo unspecified) | inactive
COc1cccc(-n2ccnc2SCC(=O)Nc2nc3ccc(C)cc3s2)c1 | inactive
COc1ccc(C)cc1NC(=O)C(NS(=O)(=O)c1cccs1)c1ccccc1 (stereo unspecified) | inactive
Cc1cccc(C(=O)Nc2ccccc2SCc2cc(=O)c3cccc(C)c3[nH]2)c1 | inactive
CCC(C)NC(=O)c1cc(Sc2cccc(Cl)c2)nc2ccccc12 (stereo unspecified) | inactive
Cc1ccc(-c2nn3c(=O)cc(CN4CCN(C(=O)Nc5cc(Cl)ccc5C)CC4)nc3s2)cc1 | inactive
COc1ccc(CCN2C(=O)c3[nH]nc(-c4ccccc4O)c3C2c2cccc(OC)c2)cc1 (stereo unspecified) | 20.7 µM (active)
COc1ccc(NC(=O)c2c(C)oc3ccc(O)c(CN4CCN(Cc5ccccc5)CC4)c23)cc1Cl | inactive
Cc1ccc2[nH]cc(C(c3ccccc3)c3ccc(Cl)s3)c2c1 (stereo unspecified) | inactive
Cc1ccc2[nH]c(=O)c3cc(C(=O)NCCCN4CCC(C)CC4)sc3c2c1 | 5.85 µM (active)
CCCCc1ccc(NC(=O)c2ccc3c(c2)CCN3S(=O)(=O)c2ccccc2)cc1 | inactive
CCn1c(CN2CCOCC2)nc2cc(NC(=O)c3ccccc3[N+](=O)[O-])ccc21 | inactive
CCOc1ccccc1NC(=O)CN1C(=O)C(=O)c2ccccc21 | inactive
COc1ccccc1N1CCN(C(=O)CSc2nc3ccccc3nc2Cc2ccc(C)cc2)CC1 | inactive
COc1ccc(NC(=O)c2c(NCc3ccc(C)o3)sc3c2CCC(C)C3)cc1 (stereo unspecified) | inactive
CCN(CC)c1nc2ccccc2nc1C(=O)Nc1ccc(C(C)=O)cc1 | inactive
Cc1ccc2nc3c(cc(C(=O)NC4CCCCC4)c(=N)n3C(C)C)c(=O)n2c1 | inactive

SMILES | Potency
CCOc1ccc(-c2cc(C(=O)N3CCN(c4cccc(C(F)(F)F)c4)CC3)c3ccccc3n2)cc1 | inactive
CCCCN1C(=O)C(O)(CC(=O)c2ccc(CC)cc2)c2cc(Br)ccc21 (stereo unspecified) | 18.5 µM (active)
COc1ccc(CNC(=O)c2cc(-c3ccc(OC)c(OC)c3)nc3n[nH]c(-c4ccc(C)cc4)c23)cc1 | 14.7 µM (active)
Cc1ccc(-c2cnc(NCc3ccc(C(F)(F)F)cc3)n2C)cc1 | inactive
CCc1ccc(Oc2nc3c(C)cccn3c(=O)c2/C=C(\C#N)c2nc3ccccc3[nH]2)cc1 | inactive
COc1cccc(OCc2nc3ccccc3n2CCOc2ccc(C)cc2)c1 | inactive
CCc1ccc(N=C2NC(=O)CC(C(=O)Nc3ccc(OC)cc3)S2)cc1 (stereo unspecified) | inactive
COC(=O)c1sccc1S(=O)(=O)N(CC(=O)Nc1ccc(C)cc1)c1ccccc1 | inactive
COc1ccccc1NC(=O)Cn1c(SCC(=O)Nc2ccc(F)cc2)nc2ccccc21 | inactive
CC(=O)c1ccc(NC(=O)CC2Nc3cccc4cccc(c34)NC2=O)cc1 (stereo unspecified) | inactive
CCCCNC(=O)c1ccc2c(c1)N=C(CC)c1ccccc1S2 | inactive
Cc1ccc(NS(=O)(=O)c2cc(-c3cnc(C4CC4)o3)ccc2C)cc1Cl | inactive
COCCCNC(=O)c1sc2nc(C)c(C(=O)Nc3ccc(C)cc3C)c(-c3ccc(Cl)cc3)c2c1N | inactive
O=c1ccc(-c2ccccc2)nn1Cc1ccc(F)cc1Cl | inactive
Cc1ccccc1C(=O)N1CCN(CCc2ccccn2)CC1 | inactive
Cc1cc(C)cc(NC(c2cccc(Cl)c2)c2nnc(-c3ccccc3)o2)c1 (stereo unspecified) | inactive
Cc1ccc(NC(=O)c2ccc(F)c(S(=O)(=O)NCCc3ccccc3)c2)cc1F | inactive
CCOc1ccc(-c2nonc2NC(=O)c2oc3ccc(CC)cc3c2C)cc1 | inactive
CSc1ncc(Cl)c(C(=O)N(C)c2ccccc2)n1 | inactive
COc1ccc(CC(=O)Nc2sc3c(c2C(=O)Nc2cccc(C)c2)CCCCC3)cc1 | 11.7 µM (active)
O=C(Nc1cccc(C(=O)N2CCN(c3ccc(Cl)cc3)CC2)c1)c1nsc2ccccc12 | inactive
CCCCN1C(=O)C(O)(c2c[nH]c3ccccc23)c2cc(Br)ccc21 (stereo unspecified) | inactive
